Source: PubChem BioAssay
TRPV1 PAM: potentiators of human vanilloid receptor 1 (TRPV1); Q8NER1; TRPV1-expressing cells, Fluo-8 calcium influx, capsaicin EC20 potentiation; potentiation, % at 8.33 µM; hit rate 0.02% among 320,000; in the data active means potentiation above about 80%; inconclusive means between about 30% and that limit
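Cells expressing TRPV1 were dye-loaded with Fluo-8 and read kinetically: 10 s baseline, 3 min after compound (agonist portion), then 2 min after EC20 capsaicin (allosteric enhancer portion). Calcium-bound dye fluorescence at 480/520 nm.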
TRPML1 agonist: human mucolipin-1 channel agonism. Q9GZU1. TRPML1-expressing cells, Ca2+ dye fluorescence, FDSS. activation, % (test concentration not listed). hit rate 0.12% among 410,000; in the data active means activation above about 50%; inconclusive means mostly about 30% to 49%
Target sequence (Q9GZU1 whole entry, looked up): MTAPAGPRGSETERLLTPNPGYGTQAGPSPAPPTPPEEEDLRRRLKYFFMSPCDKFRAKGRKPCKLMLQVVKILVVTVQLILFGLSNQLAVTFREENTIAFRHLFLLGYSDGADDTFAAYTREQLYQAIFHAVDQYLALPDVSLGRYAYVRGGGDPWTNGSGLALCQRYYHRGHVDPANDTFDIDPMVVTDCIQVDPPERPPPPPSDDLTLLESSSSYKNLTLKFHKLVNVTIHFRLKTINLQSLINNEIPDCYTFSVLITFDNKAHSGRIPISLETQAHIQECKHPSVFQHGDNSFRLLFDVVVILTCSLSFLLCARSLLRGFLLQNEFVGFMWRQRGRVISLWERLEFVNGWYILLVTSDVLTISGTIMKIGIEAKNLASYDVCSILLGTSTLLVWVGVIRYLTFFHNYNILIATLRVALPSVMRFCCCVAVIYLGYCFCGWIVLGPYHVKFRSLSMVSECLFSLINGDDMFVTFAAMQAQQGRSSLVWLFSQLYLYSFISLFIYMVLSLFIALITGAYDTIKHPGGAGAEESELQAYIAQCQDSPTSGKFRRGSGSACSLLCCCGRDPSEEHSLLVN
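Tetracycline-induced TRPML1-DL cells are seeded and incubated overnight before loading with a no-wash Ca2+ dye and quencher. Agonist activity is taken from the 110 s fluorescence read following compound pin-transfer on an FDSS, before EC80 54-4 challenge.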
TRPV1 agonist: human TRPV1 agonism | TRPV1-expressing cells, Fluo-8 calcium influx, agonist mode | hit rate 0.19% among 320,000 | activation, % at 8.33 µM | AID 540275 | Q8NER1; in the data active means activation above about 80%; inconclusive means between about 30% and that limit
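Fluo-8 calcium influx in TRPV1-expressing cells, kinetic read (ex 480/em 520 nm). Compound added and read 3 min for agonist activity, followed by capsaicin at EC20 final and 2 min further read for enhancement.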
TRPML1 blocker: human mucolipin-1 channel inhibition; Q9GZU1; TRPML1-inducible cells, Ca2+ dye fluorescence, FDSS; hits give low values; inhibition of EC80 agonist-evoked calcium signal; activity change, negative = inhibition, % (concentration not given with the values); hit rate 0.02% among 390,000; in the data active means activity change below about -50%; inconclusive means between about -30% and that limit;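 further: stimulus is agonist 54-4 at its EC80 concentration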
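TRPML1-DL cells, Tet-induced overnight (~16 h, 37 °C) at 1,500 cells/well, were loaded with Ca8 no-wash dye plus quencher for 45-90 min at room temperature. Compounds were pinned during FDSS kinetic reading; agonist 54-4 at EC80 (4 uM final) then added.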
A number is an active result; i = inactive; ? = inconclusive; nt = no result shown. The list is not random: actives were taken first. Their share in the collection is about 0.27%.

SMILES	TRPV1 PAM	TRPML1 agonist	TRPV1 agonist	TRPML1 blocker
Cc1ccc2nc(CS)[nH]c2c1	nt	i	nt	nt
CC(=O)c1ccc(NC(=O)CCc2c(C)nc3cc(-c4ccc(Cl)cc4)nn3c2C)cc1	nt	i	nt	i
CSc1ccc(CNC(=O)Cn2nc(N3CCN(c4ccccc4)CC3)ccc2=O)cc1	nt	i	nt	i
O=C1c2cc([N+](=O)[O-])ccc2-c2ncccc21	i	i	i	-57.0
COc1cc(C(=O)Nc2cccc(C(C)=O)c2)cc(OC)c1OC	i	i	i	i
CN(C)c1ccc(C=Cc2nccc3ccccc23)cc1	nt	i	nt	nt
Cc1ccc(C)c(N2CCN(C(=O)CN3C(=O)CSc4c3c(C)nn4-c3ccccc3)CC2)c1	nt	i	nt	i
Cc1ccc(NC(=O)c2ccc3c(c2)OCCO3)cc1C	i	i	85.5	i
COc1ccc(C(=O)NC(c2ccc(OC)c(OC)c2)c2cc(Cl)c3cccnc3c2O)cc1 (centres undefined)	nt	i	nt	nt
CC(C)(C)c1ccc(C(=O)NC(=S)NNC(=O)c2cccs2)cc1	i	74	?	i
CCOc1cc(/C=C\c2[nH]c(=O)[nH]c(=O)c2[N+](=O)[O-])ccc1OC(C)CC (centres undefined)	i	i	i	-71.0
Cc1nn(-c2ccccc2)nc1C(=O)Nc1ccc2[nH]ncc2c1	i	i	90.8	i
CCOc1ccc(NC(=O)c2sc3nc4c(c(-c5ccc(OC)cc5)c3c2N)C(=O)CC(C)(C)C4)cc1	nt	i	nt	i
COc1cccc(-c2nc(CSCC(=O)NCCc3ccc(Cl)cc3)c(C)o2)c1	nt	i	nt	i
Cc1ccccc1Nc1nn2c(=O)c3ccc(C(=O)NCC(C)c4ccccc4)cc3nc2s1 (centres undefined)	nt	i	nt	i
O=c1oc2ccccc2cc1-c1nc2c(s1)CCc1ccccc1-2	i	i	i	i
CCc1ccc(/C=C2/SC(N3CCOCC3)=NC2=O)cc1	i	i	84.8	i
COc1cccc(/C=N/n2c(SC)nnc2-c2ccccc2)c1O	i	i	89	i
CCCn1c(SC(C)C(=O)N2CCOCC2)nc2ccc(Br)cc2c1=O (centres undefined)	i	i	83.3	i
O=[N+]([O-])c1cc([N+](=O)[O-])c(Oc2c(F)cccc2F)cc1NN1CCCCC1	i	i	?	i
Cc1ccc(-c2c(C(=O)N/N=C/c3ccoc3)nnn2-c2nonc2N)cc1	i	i	88	i
CCOCc1c(C(=O)Nc2ccc(OC)nc2)oc2ccccc12	i	i	90.4	i
Clc1ccc(CN(Cc2ccccc2)C(c2cccs2)c2nnnn2C2CCCC2)cc1 (centres undefined)	i	i	i	i
Cc1ccc(-n2ncc(C(=O)N3CCN(c4cccc(C)c4)C(C)C3)c2C2CCN(C(=O)OC(C)(C)C)CC2)cc1 (centres undefined)	nt	73	nt	i
COc1ccc(F)c(Cn2cnc3c(cnn3C(C)(C)C)c2=O)c1Cl	nt	i	nt	i
SMILES	TRPV1 PAM	TRPML1 agonist	TRPV1 agonist	TRPML1 blocker
O=[N+]([O-])c1cc([N+](=O)[O-])c(Oc2c(F)ccc(F)c2F)cc1NN1CCCCC1	i	i	80.2	i
O=S(=O)(c1ccccc1C(F)(F)F)N1CCN(c2nc(-c3cccs3)nc3ccccc23)CC1	nt	i	nt	nt
CC(C)(C)c1csc(NNC(=O)c2ccc(Br)cc2)n1	i	i	80.4	i
O=C(Cc1ccccc1)Nc1nnc(-c2cccs2)s1	i	i	i	i
CC(O)CN(CC(C)O)c1ccc2c(c1)Cc1cc([N+](=O)[O-])ccc1-2 (centres undefined)	nt	83	nt	i
COc1ccc(NC(=O)c2ccc3c(c2)N(C)CCS3)cc1	i	i	96.6	i
CCOC(=O)[C@@H](C)N(C(=O)OC(C)(C)C)S(=O)(=O)N(Cc1ccccc1)[C@@H](C(=O)OC)C(C)C	nt	56.5	nt	nt
CC(C)(C)c1cc(C(=O)Nc2ccc(F)cc2)n(Cc2ccc(F)cc2)n1	i	i	87.9	i
COc1ccc(CNC(=S)NCc2ccc(Cl)cc2)cc1OC	i	i	97.0	i
CC(C)(C)c1ccc(/C=C/C(=O)Nc2ccncc2)cc1	i	i	96	i
CCCCc1ncc(CN2CCC(CC3CCCCO3)(C(=O)OCC)CC2)[nH]1 (centres undefined)	i	i	i	i
C=C[C@@H]1c2ccccc2N(S(=O)(=O)c2ccc(C)cc2)[C@H](c2ccc(C(F)(F)F)cc2)C1(C#N)C#N	i	i	i	i
Cc1[nH]c2ccccc2c1/C=C/c1nccc2ccccc12	nt	i	nt	nt
Cc1cccn2c(=O)c3cc(C(=O)NCC4CCCO4)c(=N)n(CC4CCCO4)c3nc12 (centres undefined)	i	i	i	i
CCCCN(C=O)c1c(CC)nc2ccc(C(=O)N3CCN(C(=O)c4ccco4)CC3)cn12	nt	i	nt	nt
O=C(Cc1ccccc1F)Nc1nc(-c2ccc(F)c(F)c2)cs1	i	i	?	i
COc1ccc(/C=N/NC(=O)c2cc(C)n(-c3ccccc3)c2C)cc1OC	i	i	?	i
Cc1nc2cc(-c3cccc(F)c3)nn2c(N2CCN(C(=O)c3ccco3)CC2)c1C	i	i	81.2	i
O=C(Nc1cccc([N+](=O)[O-])c1)N1CCN(c2ccccc2)CC1	i	i	100.4	i
CC1CCN(C(=O)/C=C/c2ccc(C(C)(C)C)cc2)CC1	i	i	89	i
Cc1ccc(N2CCN(S(=O)(=O)c3ccc(F)c(C)c3)CC2)c(C)c1	i	50.4	i	i
CC(C)(C)c1ccc(CN(Cc2ccccc2)C(c2ccccn2)c2nnnn2C(C)(C)C)cc1 (centres undefined)	i	55.8	i	i
Cc1ccc2c(/C=C/c3ccc(N(C)C)cc3)ccnc2c1C	nt	i	nt	nt
O=C(Nc1nnc(-c2ccc(Cl)cc2)o1)c1nc2ccccc2s1	i	87	i	i
CN(CC(=O)Nc1ccccc1Sc1ccccc1)C1CCCCC1	i	60.2	i	?
SMILES	TRPV1 PAM	TRPML1 agonist	TRPV1 agonist	TRPML1 blocker
Cc1ccc(N2C(=O)C3N=NN(CC(=O)N4N=C(c5ccccc5)CC4c4ccccc4)C3C2=O)cc1 (centres undefined)	84	i	i	i
CN(C)c1ccc(C(=C2c3ccccc3-c3ccccc32)c2ccc(N(C)C)cc2)cc1	nt	i	nt	nt
Cc1cc(C(=O)NNC(=O)c2ccc(C(F)(F)F)cc2)no1	i	i	i	i
CCCOC(=O)c1cccc(Nc2nc(CCC)cc(=O)[nH]2)c1	nt	i	nt	i
O=C(NCC1COc2ccccc2O1)c1ccc(Br)s1 (centres undefined)	i	i	85	i
Cc1ccc(C(=O)Nc2ccc(S(=O)(=O)N3CCOCC3)cc2)cc1C	i	i	82.2	i
CC[n+]1ccc(/C=C/c2c[nH]c3ccccc23)cc1	i	i	i	i
COc1ccc(NC(=O)C2CC2)cc1S(=O)(=O)N1CCOCC1	i	i	i	i
Cn1cnc(S(=O)(=O)N2CCC(C(=O)N3CCN(c4ccccc4F)CC3)CC2)c1	nt	i	nt	i
Cc1ccc(Cn2cnc3c(cnn3C(C)(C)C)c2=O)cc1F	nt	i	nt	i
COc1ccc(NC(=O)c2ccc3ncsc3c2)cc1	i	i	91.8	i
CC(=O)c1ccc(OCc2cc(C(=O)N(C)C3CCOC3)no2)cc1 (centres undefined)	?	i	i	i
Cc1ccc(NC(=O)c2ccc3c(c2)OCO3)cc1Cl	i	i	83	i
